SMILES strings stand for the structures. Out of some 2,300 compounds screened, about 1,400 (61%) were called active. Not shown: some 29% with an inconclusive outcome. The call rests on the fitted dose curve; in most records, active means well fitted inhibition curve with a large enough effect; inconclusive means small, poorly fitted or top-dose-only effect, or effect the other way; inactive means no such curve, though single readings can be large or run the other way. So high a share suggests a set chosen from earlier hits. The list shows a part of the results.
Potency means the concentration at half of the fitted maximal effect.

The nature of this test: Confirmation screen for delayed death inhibitors of the malarial parasite plastid, 96 hour incubation. Further: nearly all actives have a fitted effect of over 60% in size. The settings on record: P. falciparum luciferase growth in erythrocytes; series mostly up to 28.7 µM. The essentials: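 Two-generation (96 h, 37 C) exposure of P. falciparum carrying an integrated firefly luciferase reporter in erythrocytes, 0.1% parasitemia and 2% hematocrit final, Albumax-supplemented RPMI. Luminescence decrease measures growth inhibition.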
Regarding `CN1C(=O)Cc2cc(S(=O)(=O)N3CCN(c4cccc(C(F)(F)F)c4)CC3)ccc21`, the Potency is 12.6 µM (active). For `CC(C)Cc1ccc(C(=O)Nc2ccc(Cc3ccncc3)cc2)o1`, the Potency was 10 µM (active).

Turning to `O=C(CN1CCOCC1)NNc1c2ccccc2nc2ccccc12`, the Potency was 12.6 µM (active). In the case of `CCCCNc1nc2sc3c(c2c(=O)n1-c1cccc(Cl)c1)CCN(C)C3`, the Potency was 1.26 µM (active). `Cc1ccccc1C1c2[nH]c3ccccc3c2CCN1Cc1cccn1-c1ncccn1` (configuration not stated): the Potency is 14.1 µM (active). As for `O=C(c1ccc([N+](=O)[O-])cc1)n1nc(-c2ccccc2)nc1NCc1ccc(F)cc1`, the Potency was 10 µM (active). With `Cc1ccc(/C=C/c2ccc(N(C)C)cc2)[n+](C)c1`, the Potency was 0.501 µM (active).

For the molecule `CC(C)C[C@H](NC(=O)c1nc[nH]c1C(=O)N1CCN(C(=O)OC(C)(C)C)CC1)C(=O)OC(C)(C)C`, the Potency was 15.8 µM (active).

As for `COc1ccc(/C=C/C(=O)c2ccc(NS(=O)(=O)c3ccc(C)cc3)cc2)cc1O`, the Potency is 7.08 µM (active). The value for `C/C=C(\C)C(=O)NCCN1C2=NC[C@H](C(C)C)N2C[C@H]1Cc1ccc(O)cc1` was 5.62 µM (active); that for `COc1ccc(C)cc1NC(=O)C(Sc1nnc(Nc2cc(C)ccc2OC)s1)c1ccccc1` (configuration not stated) was 14.1 µM (active); that for `Cc1c(C#N)c(NC(=O)CCl)n(Cc2ccccc2)c1C` was 4.47 µM (active). For `O=C(COC(=O)C1C2CC3OC(=O)C1C3C2)Nc1ccccc1` (configuration not stated), the Potency result was “inactive”. Regarding `Cn1cc([N+](=O)[O-])c(C(=O)Nc2ccn(C34CC5CC(CC(C5)C3)C4)n2)n1`, the Potency result is “inactive”. `COc1ccccc1NC(=S)NCc1cccs1`: the Potency result was “inactive”.

For `O=C(CCN1C(=O)/C(=C/c2ccccc2Cl)SC1=S)N1CCOCC1`, the Potency was 10 µM (active).

Consider `CC(=O)NC(=O)COC(=O)/C=C/c1c(C)nn(Cc2c(Cl)cccc2Cl)c1Cl`, for which the Potency entry was “inactive”.

Turning to `O=C(/C=C/Sc1ncn[nH]1)c1ccc(Cl)cc1`, the Potency is 12.6 µM (active). For the molecule `COc1ccccc1C1CCCN1Cc1nc(-c2ccc(C)s2)oc1C` (configuration not stated), the Potency is 14.1 µM (active). As for `COc1cccc(NC(=O)[C@H](Cc2c[nH]c3ccccc23)NC(=O)[C@@H]2Cc3ccccc3CN2)c1`, the Potency is 12.6 µM (active).

Consider `O=C(CCNS(=O)(=O)c1cccc2nonc12)NCCc1ccc(Cl)cc1`, for which the Potency was 11.2 µM (active). With `O=C(c1ccc(CS(=O)c2ccccc2Cl)o1)N1CCN(c2ccccn2)CC1` (configuration not stated), the Potency is 1.41 µM (active). Consider `CN(CC(=O)Nc1ccc(Cl)cc1)C(=O)Cc1c(F)cccc1Cl`, for which the Potency is 10 µM (active).

As to `O=C(CCl)Nc1cccc2ncccc12`, the Potency is 3.55 µM (active). With `O=Nc1c(-c2c(O)[nH]c3cc(Br)ccc23)[nH]c2ccccc12`, the Potency was 3.16 µM (active). The value for `O=C1NC(=S)S/C1=C\C=C\c1ccc([N+](=O)[O-])o1` was 2 µM (active); that for `Cc1c(C(c2ccc(Br)cc2)c2c(C)n(C)n(-c3ccccc3)c2=O)c(=O)n(-c2ccccc2)n1C` was 11.2 µM (active). In the case of `CC(=O)c1c(C)cc(C)c(CSc2nc(C)cc(=O)[nH]2)c1C`, the Potency entry is “inactive”.

Consider `O=C(O)CCCCCNc1nc(-c2ccccc2)nc2ccccc12`, for which the Potency was 10 µM (active). `COC(=O)c1c(NC(=O)c2cccc(N3C(=O)CCC3=O)c2)sc2c1CCN(C(C)=O)C2`: the Potency is 11.2 µM (active).

Turning to `CC1(CCc2ccc3c(c2)OCO3)NCCc2c1[nH]c1ccccc21` (configuration not stated), the Potency was 7.08 µM (active). As for `Cc1cccc(NC(=O)[C@H](Cc2c[nH]c3ccccc23)NC(=O)[C@@H]2Cc3ccccc3CN2)c1`, the Potency is 10 µM (active). On to `O=C(COc1ccccc1Cl)NC(=S)N1CCc2ccccc21`, for which the Potency is 14.1 µM (active). Regarding `CCC(=O)Nc1cccc(C(=O)/C=C/c2ccccc2)c1`, the Potency was 12.6 µM (active). In the case of `Cc1cc(C)n(CC(O)COc2ccccc2)n1` (configuration not stated), the Potency is 0.891 µM (active). As for `Cn1c(=O)[nH]c(=O)c2c1nc(NCc1ccccc1)n2Cc1ccc(F)cc1`, the Potency is 3.55 µM (active). For the molecule `O=C(CNC(=O)c1cccc(F)c1)N/N=C/c1ccc([N+](=O)[O-])s1`, the Potency result is “inactive”.

Consider `COc1ccc(C(=O)/C=C/C(=O)N(CC(=O)NC2CCCCC2)CC2CCCO2)c(O)c1` (configuration not stated), for which the Potency is 12.6 µM (active). As for `CCOc1cccc2sc(NC(=O)CCS(=O)(=O)c3ccccc3)nc12`, the Potency is 5.62 µM (active). For `CCOc1ccc(C(=O)Nc2ccc(N3CCN(C)CC3)cc2)cc1`, the Potency was 15.8 µM (active).

On to `Cc1ccc(-c2nn(-c3ccccc3)cc2CC(=S)N2CCOCC2)cc1`, for which the Potency is 12.6 µM (active). Turning to `CCOc1ccc(CCNC(=O)CCCn2nc(C)c3c(C)n(-c4ccccc4)nc3c2=O)cc1`, the Potency was 11.2 µM (active). As to `CC(C)(C)c1nc(SCC(=O)Nc2ccc(N3CCOCC3)cc2)c2ccccc2n1`, the Potency was 8.91 µM (active).

With `COc1ccc(C2c3[nH]c4ccccc4c3CCN2Cc2ccoc2)c(F)c1` (configuration not stated), the Potency was 12.6 µM (active).

Consider `O=C(O)CCCN1C(=O)/C(=C\C(Cl)=C\c2ccccc2)SC1=S`, for which the Potency is 5.01 µM (active).

For `O=C(c1ccc(Cl)cc1)C(CN1CCCCC1)c1ccccc1` (configuration not stated), the Potency is 12.6 µM (active).

For the molecule `Cc1ccc(S(=O)(=O)Nc2ccc(C(=O)Nc3ccncc3)cc2)cc1`, the Potency is 12.6 µM (active).

Consider `OC1(c2cccs2)CN(c2ccc(Cl)cc2)C2=[N+]1CCCC2` (configuration not stated), for which the Potency is 6.31 µM (active). The same measure for `COC(=O)[C@H](Cc1ccccc1)N(C)S(=O)(=O)c1cccc(S(=O)(=O)N(C)[C@@H](Cc2ccccc2)C(=O)OC)c1`: 14.1 µM (active). As to `Cc1cc(F)ccc1S(=O)(=O)Nc1ccccc1C(=O)Nc1ccccc1-c1nc2ccccc2[nH]1`, the Potency is 4.47 µM (active). For `Cc1nn(-c2ccccc2)c(N2CCCC2)c1/C=N/NC(=O)c1ccccc1O`, the Potency was 3.98 µM (active). Consider `CCOC(=O)c1c(C)nc(C)c(C(=O)OCC)c1-c1ccc(Br)cc1`, for which the Potency is 11.2 µM (active). Turning to `COc1ccc(OC)c(CNC(=O)c2ccc(C)c(NC(=O)C3=C(C)OCCS3)c2)c1`, the Potency is 10 µM (active). The same measure for `N#C/C(=C\c1coc2ccccc2c1=O)C(N)=S`: 11.2 µM (active); for `CC(C)C[C@H](NC(=O)c1[nH]cnc1C(=O)N[C@@H](C)C(=O)OC(C)(C)C)C(=O)OC(C)(C)C`: 10 µM (active); for `O=C(CCl)Nc1ccc(S(=O)(=O)Nc2nccs2)cc1`: 1.26 µM (active). Take `CCCCCCn1c(SCCC)nc2c1c(=O)[nH]c(=O)n2C`: the Potency was 14.1 µM (active). The value for `COc1cccc(NC(=O)c2ccc3c(c2)C(=O)N(CC2CCCO2)C3=O)c1` (configuration not stated) was “inactive”; that for `COc1ccc(Cl)cc1NC(=O)C(=O)NCc1ccncc1` was “inactive”; that for `CCC1=C/C(=C/c2sc3ccccc3[n+]2CC)CC(C)(C)C1` was 0.355 µM (active).

As to `Cc1cccc(/C=C/C(=O)c2ccc(NC3=NCCCS3)cc2)c1`, the Potency was 11.2 µM (active). As for `COc1cccc(NC(=O)CSc2ccc3nnc(CCNC(=O)c4ccccc4)n3n2)c1`, the Potency entry is “inactive”. On to `CS(=O)(=O)c1ccc(-c2nnc(NC(=O)c3ccc(S(=O)(=O)N4CCCC4)cc3)o2)cc1`, for which the Potency is 15.8 µM (active). For the molecule `O=C1C(=O)c2ccccc2C(O)=C1C1CCC(c2ccc(Cl)cc2)CC1` (configuration not stated), the Potency was 0.0158 µM (active).

`CN(C)S(=O)(=O)c1ccc(Cl)c(NC(=O)CN2C(=O)NC(C)(C3CC3)C2=O)c1` (configuration not stated): the Potency is 12.6 µM (active). As to `Cc1ccc(Cl)cc1Nc1nc(-c2sc(NC(=O)C(C)(C)C)nc2C)cs1`, the Potency was 2.82 µM (active). Turning to `Cc1ccc(Cl)cc1N1CCN(Cc2nc3c(c(=O)[nH]c(=O)n3C)n2CCc2ccccc2)CC1`, the Potency was 3.98 µM (active). With `COc1ccc(OC)c(NC(=O)c2ccccc2N(C)S(=O)(=O)c2ccc(C)cc2)c1`, the Potency was 15.8 µM (active). In the case of `CCOC(=O)c1c(-c2ccc(F)cc2)csc1NC(=O)c1c(-c2ccccc2)noc1C`, the Potency is 7.08 µM (active). As for `Cc1cc(C)c(OCC(O)CNC(C)(C)C)c(C)c1` (configuration not stated), the Potency was 7.08 µM (active). `Cc1ccc(Oc2nc3ccccn3c(=O)c2/C=C(\C#N)C(=O)NC2CCS(=O)(=O)C2)c(C)c1` (configuration not stated): the Potency is 10 µM (active).

`Cc1ccccc1-c1cc(C(=O)n2cccn2)c2cc(Cl)ccc2n1`: the Potency entry is “inactive”. Turning to `O=[N+]([O-])c1cccc(/C=C/c2nc[nH]c2[N+](=O)[O-])c1`, the Potency was 3.98 µM (active). For `CCC(=O)c1ccc(N2CCN(C(=O)c3cc([N+](=O)[O-])ccc3N3CCN(C)CC3)CC2)c(F)c1`, the Potency was 11.2 µM (active). As to `CC(Oc1ccccc1F)C(=O)Nc1ccc2ccccc2c1` (configuration not stated), the Potency entry is “inactive”. The same measure for `NC(=O)C1CCN(CC(=O)Nc2cccc(C(=O)Nc3cccc(C(F)(F)F)c3)c2)CC1`: 1.12 µM (active); for `OCC1(CCOc2ccccc2)CCN(Cc2nc3ccc(F)cc3[nH]2)CC1`: 12.6 µM (active). For the molecule `O=C(Cc1cccs1)NCCc1ccc(Cl)cc1`, the Potency is 5.62 µM (active). Regarding `O=C(NNc1c2ccccc2nc2ccccc12)C(O)c1ccccc1` (configuration not stated), the Potency was 10 µM (active). `Cc1cccc(N(C)C(=O)CN(C)S(=O)(=O)c2ccc3c(c2)c(=O)n(C)c(=O)n3C)c1`: the Potency was 12.6 µM (active). In the case of `COC(=O)C(=Cc1ccccc1[N+](=O)[O-])C(=O)OC`, the Potency is 3.98 µM (active). In the case of `CCCCN(CCCNC(=O)C1CCN(C(=O)c2cc3sccc3n2C)CC1)Cc1ccccc1`, the Potency is 0.562 µM (active). The same measure for `Cc1cc(NC(=O)CSc2sc3c(O)cc(=O)[nH]c3c2C#N)ccc1Br`: 5.62 µM (active); for `C=CCC1(O)C(=O)N2C(=C1C(=O)OCC)c1ccc3ccccc3c1CC2(C)C` (configuration not stated): 10 µM (active); for `Cc1cc(=O)n2nc(N3CCC(C(=O)NCCc4ccc(Cl)cc4)CC3)sc2n1`: 10 µM (active). With `Cn1nccc1C(=O)N1CCc2c([nH]c3ccccc23)C1c1ccc(F)cc1` (configuration not stated), the Potency was 6.31 µM (active). On to `CCOC(=O)CCC(=O)Nc1ncnc2c1C(c1ccccc1)c1c(ccc3ccccc13)O2` (configuration not stated), for which the Potency is 7.94 µM (active).

As for `CC(=O)OC[C@H]1O[C@@H](n2ncc(=O)[nH]c2=O)[C@H](OC(C)=O)[C@@H]1OC(C)=O`, the Potency result was “inactive”. For the molecule `O=c1[nH]c(=O)n(Cc2ccco2)c2c1C(C(F)(F)F)(C(F)(F)F)N=C(CCc1ccccc1)N2`, the Potency was 6.31 µM (active). For `COc1ccc(CCNC(=O)c2cc3c(=O)n4cccc(C)c4nc3n(Cc3ccco3)c2=N)cc1OC`, the Potency is 11.2 µM (active). `CCN1C(=O)[C@@H]2[C@@H](c3ccc(SC4CCCCC4)c(OC)c3)N3CCC[C@@]3(C(=O)OC)[C@@H]2C1=O`: the Potency is 2.51 µM (active). `O=C(Nc1nc(-c2ccccn2)cs1)C1COc2ccccc2O1` (configuration not stated): the Potency was 6.31 µM (active).

The values are drawn from PubChem BioAssay AID504848 (National Center for Advancing Translational Sciences (NCATS), 2011).
